Drawing on PubChem BioAssay (NCATS), this text covers Potency for 40 compounds.

Values joined by “and” are separate entries in the source; they are usually repeats but may differ in a detail not shown here. Equal entries are not always repeated. Inconclusive results are not listed. Where a call stands in place of a potency, no number is given. The source holds several records for some structures; these can differ, active in one and inactive in another. Active and inactive are the calls of the source. Calls follow the shape of the dose curve; as a rule, active = well fitted cell-killing curve with a large enough effect; inconclusive = small, poorly fitted or top-dose-only effect, or effect the other way; inactive = no such curve, though single readings can be large or run the other way.
Potency is read from the fitted curve at half-maximal effect.

The assay can be described thus: Viability qHTS for spleen associated tyrosine kinase inhibitor (SYKi) naive MV4-11 cells (AID 1963823). Also: nearly all actives have a fitted effect of over 40% in size. The settings on record: MV4-11 AML viability, CellTiter-Glo luminescence, 72 h; series mostly up to 45 µM. Summed up: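 Luminescence from CellTiter-Glo, developed 10 min at room temperature, gave viability of MV4-11 cells never exposed to SYK inhibitor. Cells (500/well) had been incubated with compounds for 72 hr under standard culture conditions.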
In the case of `O=C1OCCN1/N=C/c1ccc([N+](=O)[O-])o1`, the Potency result is “inactive”.
For `CC(C)(O)c1ccccc1CC[C@@H](SCC1(CC(=O)O)CC1)c1cccc(/C=C/c2ccc3ccc(Cl)cc3n2)c1` the value was “inactive”; for `Oc1cccc2[nH]ccc12`, 5.31 µM (active).
Take `C[C@@H](O)[C@@H](C)Oc1nc(Nc2ccc(S(=N)(=O)C3CC3)cc2)ncc1C(F)(F)F` (stereo not given in full): the Potency is 3.32 µM (active).
The value for `FC(F)(F)c1ccc(Nc2nc(-c3c(C(F)(F)F)nc4ccccn34)cs2)cc1` was 0.184 µM (active); that for `O=C(O)C1(C(=O)O)CCC1.[NH2-].[NH2-].[Pt+2]` was “inactive”.
Take `COc1ccccc1N1CCN(CCCCNC(=O)c2ccc(-c3ccc(C(C)=O)cc3)cc2)CC1`: the Potency result was “inactive”.
For `CCc1c(-c2ccccc2C)nc2c(C#N)c[nH]n2c1=O`, the Potency entry was “inactive”.
For `FC(F)(F)c1ccccc1-n1ccnc1` the value was “inactive”; for `Nc1ccc(C(=O)OCC(O)CO)cc1` (stereo not given), “inactive”.
The value for `C[C@H]1C[C@H]2[C@@H]3CCC4=CC(=O)C=C[C@]4(C)[C@@]3(Cl)[C@@H](O)C[C@]2(C)[C@@]1(O)C(=O)CO` was 21.1 µM (active).
The value for `c1ccc2c(c1)CCc1ccccc1N2` was “inactive”; that for `C[C@]12CC[C@@H]3c4ccc(O)cc4CC[C@H]3[C@@H]1CC[C@@H]2OC(=O)CCC1CCCC1` was “inactive”.
On to `CC(N=C(NC#N)Nc1ccncc1)C(C)(C)C` (stereo not given), for which the Potency entry is “inactive”.
The value for `O=C(C[C@@H]1C/C=C\CCC(=O)O[C@H](c2ccccc2)CNC1=O)NCc1ccc(Cl)cc1` was 4.68 µM (active).
In the case of `CC[C@]12C=CCN3CC[C@@]4(c5cc([C@@]6(C(=O)OC)CC7C[C@@H](C(C)(F)F)CN(Cc8c6[nH]c6ccccc86)C7)c(OC)cc5N(C)[C@H]4[C@@](O)(C(=O)OC)[C@@H]1OC(C)=O)[C@@H]32` (stereo not given in full), the Potency was 0.0934 µM (active).
For `COC(=O)/C=C/C(=O)N(O)CCCCNCc1ccc(COC(=O)Nc2cccc3ccccc23)cc1` the value was 7.31 µM (active).
The value for `CC(=O)[C@@]1(O)CC[C@H]2[C@@H]3C[C@H](C)C4=CC(=O)C=C[C@]4(C)[C@@]3(F)[C@@H](O)C[C@@]21C` was “inactive”; that for `Cc1cc(C)c(S(=O)(=O)N(CCc2cccc(Br)c2)Cc2ccc(-c3cccc(S(C)(=O)=O)c3)cc2)c(C)c1` was “inactive”; that for `COc1cccc2c1c(O)c(C(=O)N(C)c1ccc(C(F)(F)F)cc1)c(=O)n2C` was “inactive”.
The value for `O=C(O)C1=CO[C@@H](O[C@@H]2O[C@H](CO)[C@@H](O)[C@H](O)[C@H]2O)[C@@H]2C(CO)=CC[C@H]12` was 10.1 µM (active) and inactive; that for `COc1ccc(C(=O)C2CCN(CC(=O)N(Cc3nc4c(c(=O)[nH]3)COCC4)CC3CC3)CC2)cc1` was “inactive”; that for `O=C(O)CCn1c2c(c3ccccc31)C[C@H](NS(=O)(=O)c1ccc(F)cc1)CC2` was “inactive”.
For `O=C(Nc1ccc(OC(F)(F)Cl)cc1)c1cnc(N2CC[C@@H](O)C2)c(-c2ccn[nH]2)c1`, the Potency was 5.9 µM (active).
Take `[Cl][In]([Cl])[Cl]`: the Potency entry was “inactive”.
For `COc1cc(NS(=O)(=O)c2ccc(N)cc2)nc(C)n1` the value was “inactive”; for `CO[C@@]12[C@H](COC(N)=O)C3=C(C(=O)C(C)=C(N)C3=O)N1C[C@@H]1N[C@@H]12`, 119 nM (active) and 118 nM (active).
On to `C=C1CCC[C@]2(C)C=C3OC(=O)C(C)=C3C[C@@H]12`, for which the Potency result is “inactive”.
As to `CCO[C@@H]1OC(=O)C[C@@H]1NC(=O)[C@@H]1CCCN1C(=O)[C@@H](NC(=O)c1ccc(N)c(Cl)c1)C(C)(C)C`, the Potency result is “inactive”.
The value for `Cc1ccc(/C=N/n2c(-c3ccccc3)csc2=S)cc1` was “inactive”; that for `COC(=O)CCCCC(CCSS/C(CCO)=C(\C)N(C=O)Cc1cnc(C)nc1N)SC(C)=O` (stereo not given) was “inactive”.
For `O=C1CC(c2ccc(Cl)cc2)CC(=O)N1` the value was “inactive”; for `CN1C(=O)[C@@H](NC(=O)c2n[nH]c(Cc3ccccc3)n2)COc2ccccc21`, “inactive”; for `O=C(O)CCCC[C@@H]1SC[C@@H]2NC(=O)N[C@@H]21`, “inactive”.
For `C[C@@H]1[C@H](O)[C@@H](C)/C=C/C=C/C=C/C=C/C=C/C=C/C=C/[C@H](O[C@@H]2O[C@H](C)[C@@H](O)[C@H](N)[C@@H]2O)C[C@@H]2O[C@](O)(C[C@@H](O)C[C@@H](O)[C@H](O)CC[C@@H](O)C[C@@H](O)CC(=O)O[C@H]1C)C[C@H](O)[C@H]2C(=O)O` the value was “inactive”; for `CC(C)N(CCC(=O)c1ccc2ccccc2c1)Cc1ccccc1`, 2.35 µM (active); for `CCOC(=O)Oc1ccc(CCNC(=O)[C@H](CCSC)NC(C)=O)cc1OC(=O)OCC`, “inactive”.
For the compound `C[N+](C)(C)CC[N+]1(C)Cc2c(Cl)c(Cl)c(Cl)c(Cl)c2C1`, the Potency entry is “inactive”.
For `O=C(Nc1cc(Oc2cc(F)c(NC(=O)C3(C(=O)Nc4ccc(F)cc4)CC3)cc2F)ccn1)C1CC1` the value was 23.1 nM (active) and 59 nM (active).
With `COc1ccc(CCN(C)CCCN2CCc3cc(OC)c(OC)cc3CC2=O)cc1OC`, the Potency entry was “inactive”.
